According to the supplement of paper PMC4466140:

B1: unnamed (peptide)
chain: SPLGAPPPPPHKDHL
B2: unnamed (peptide)
chain: TPEIPPPLPPKIMVH

target: SpBzz1-D2; assay: SPOT peptide array binding signal intensity (averaged, normalized) (arbitrary units (background-subtracted, floor 0; scale differs between SH3 domains)); higher = stronger binding of the SH3 domain to the peptide
In short: (§1)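 Cellulose membranes carried synthetic 15-mer peptides with cysteines swapped for serines. These were incubated overnight at 4°C with 10 μg/ml of GST-fused SH3 domains from four yeast species in TBS-based blocking buffer. Binding signal, detected with anti-GST antibody and quantified in Genespotter, is the normalized, background-subtracted spot intensity averaged over replicates, in arbitrary units specific to each domain.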

| Binder | SPOT peptide array binding signal intensity |
| --- | --- |
| B1 | ≤ 0 |

target: SpCyk3; assay: as above
In short: as §1

| Binder | SPOT peptide array binding signal intensity |
| --- | --- |
| B1 | ≤ 0 |

target: SpHof1; assay: as above
In short: as §1

| Binder | SPOT peptide array binding signal intensity |
| --- | --- |
| B1 | ≤ 0 |

target: SpHof1-2; assay: as above
In short: as §1

| Binder | SPOT peptide array binding signal intensity |
| --- | --- |
| B1 | 1 |

target: SpHof1-3; assay: as above
In short: as §1

| Binder | SPOT peptide array binding signal intensity |
| --- | --- |
| B1 | ≤ 0 |

target: SpHse1; assay: as above
In short: as §1

| Binder | SPOT peptide array binding signal intensity |
| --- | --- |
| B1 | ≤ 0 |

target: SpLsb1; assay: as above
In short: as §1

| Binder | SPOT peptide array binding signal intensity |
| --- | --- |
| B1 | ≤ 0 |

target: SpLsb4; assay: as above
In short: as §1

| Binder | SPOT peptide array binding signal intensity |
| --- | --- |
| B1 | ≤ 0 |

target: SpMyo1; assay: as above
In short: as §1

| Binder | SPOT peptide array binding signal intensity |
| --- | --- |
| B1 | 1260 |

target: SpNbp2; assay: as above
In short: as §1

| Binder | SPOT peptide array binding signal intensity |
| --- | --- |
| B1 | ≤ 0 |

target: SpPex13; assay: as above
In short: as §1

| Binder | SPOT peptide array binding signal intensity |
| --- | --- |
| B1 | 2 |

target: SpRvs167; assay: as above
In short: as §1

| Binder | SPOT peptide array binding signal intensity |
| --- | --- |
| B1 | 0.167 |

target: SpSla1-D1-D2; assay: as above
In short: as §1

| Binder | SPOT peptide array binding signal intensity |
| --- | --- |
| B1 | 1 |

target: SpSla1-D3; assay: as above
In short: as §1

| Binder | SPOT peptide array binding signal intensity |
| --- | --- |
| B1 | ≤ 0 |

target: AgAbp1; assay: as above
In short: as §1

| Binder | SPOT peptide array binding signal intensity |
| --- | --- |
| B2 | ≤ 0 |

target: AgBbc1; assay: as above
In short: as §1

| Binder | SPOT peptide array binding signal intensity |
| --- | --- |
| B2 | ≤ 0 |

target: AgBem1-D1; assay: as above
In short: as §1

| Binder | SPOT peptide array binding signal intensity |
| --- | --- |
| B2 | ≤ 0 |

target: AgBzz1-D1; assay: as above
In short: as §1

| Binder | SPOT peptide array binding signal intensity |
| --- | --- |
| B2 | ≤ 0 |

target: AgBzz1-D2; assay: as above
In short: as §1

| Binder | SPOT peptide array binding signal intensity |
| --- | --- |
| B2 | 4.5 |

target: AgCyk3; assay: as above
In short: as §1

| Binder | SPOT peptide array binding signal intensity |
| --- | --- |
| B2 | ≤ 0 |

target: AgFus1; assay: as above
In short: as §1

| Binder | SPOT peptide array binding signal intensity |
| --- | --- |
| B2 | ≤ 0 |

target: AgHof1; assay: as above
In short: as §1

| Binder | SPOT peptide array binding signal intensity |
| --- | --- |
| B2 | 631 |

target: AgHse1; assay: as above
In short: as §1

| Binder | SPOT peptide array binding signal intensity |
| --- | --- |
| B2 | 822 |

target: AgLsb1; assay: as above
In short: as §1

| Binder | SPOT peptide array binding signal intensity |
| --- | --- |
| B2 | ≤ 0 |

target: AgLsb4; assay: as above
In short: as §1

| Binder | SPOT peptide array binding signal intensity |
| --- | --- |
| B2 | 232 |

target: AgMyo5; assay: as above
In short: as §1

| Binder | SPOT peptide array binding signal intensity |
| --- | --- |
| B2 | 496 |

target: AgNbp2; assay: as above
In short: as §1

| Binder | SPOT peptide array binding signal intensity |
| --- | --- |
| B2 | ≤ 0 |

target: AgRvs167; assay: as above
In short: as §1

| Binder | SPOT peptide array binding signal intensity |
| --- | --- |
| B2 | 9.33 |

target: AgSho1; assay: as above
In short: as §1

| Binder | SPOT peptide array binding signal intensity |
| --- | --- |
| B2 | 66 |

target: AgSla1-D1-D2; assay: as above
In short: as §1

| Binder | SPOT peptide array binding signal intensity |
| --- | --- |
| B2 | ≤ 0 |

target: AgSla1-D3; assay: as above
In short: as §1

| Binder | SPOT peptide array binding signal intensity |
| --- | --- |
| B2 | ≤ 0 |

target: CaAbp1-D1; assay: as above
In short: as §1

| Binder | SPOT peptide array binding signal intensity |
| --- | --- |
| B2 | 6.5 |

target: CaAbp1-D2; assay: as above
In short: as §1

| Binder | SPOT peptide array binding signal intensity |
| --- | --- |
| B2 | ≤ 0 |

target: CaBbc1; assay: as above
In short: as §1

| Binder | SPOT peptide array binding signal intensity |
| --- | --- |
| B2 | ≤ 0 |

target: CaBem1-D1; assay: as above
In short: as §1

| Binder | SPOT peptide array binding signal intensity |
| --- | --- |
| B2 | ≤ 0 |

target: CaBzz1-D1; assay: as above
In short: as §1

| Binder | SPOT peptide array binding signal intensity |
| --- | --- |
| B2 | ≤ 0 |

target: CaBzz1-D2; assay: as above
In short: as §1

| Binder | SPOT peptide array binding signal intensity |
| --- | --- |
| B2 | ≤ 0 |

target: CaCyk3; assay: as above
In short: as §1

| Binder | SPOT peptide array binding signal intensity |
| --- | --- |
| B2 | ≤ 0 |

target: CaFus1; assay: as above
In short: as §1

| Binder | SPOT peptide array binding signal intensity |
| --- | --- |
| B2 | 74 |

target: CaHof1; assay: as above
In short: as §1

| Binder | SPOT peptide array binding signal intensity |
| --- | --- |
| B2 | 20.5 |

target: CaHse1; assay: as above
In short: as §1

| Binder | SPOT peptide array binding signal intensity |
| --- | --- |
| B2 | 3420 |

target: CaLsb1; assay: as above
In short: as §1

| Binder | SPOT peptide array binding signal intensity |
| --- | --- |
| B2 | ≤ 0 |

target: CaLsb4; assay: as above
In short: as §1

| Binder | SPOT peptide array binding signal intensity |
| --- | --- |
| B2 | 1090 |

target: CaMyo5; assay: as above
In short: as §1

| Binder | SPOT peptide array binding signal intensity |
| --- | --- |
| B2 | 25.5 |
